Reference: the supplement of paper PMC8728848
The entries come from a sample that favours the strongest signals as a whole.

How the values were obtained:
Test in all cases: glycan array binding signal (z-score within array); higher = stronger binding
Conditions in all cases: glycan notation: IUPAC condensed, linker removed; mutation: F63H
[1] = target: Fuc(a1-2)Gal(b1-3)GalNAc
In short: (§1)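 The binding signal is a Z-score computed within each array and averaged over linkers. Arrays of the same protein sequence at different concentrations or buffers were also averaged together. Data originate from 3228 arrays in the Consortium for Functional Glycomics database, kept only where the protein sequence was available.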

[2] = target: Fuc(a1-2)Gal(b1-3)GalNAc(b1-3)Gal(a1-4)Gal(b1-4)Glc
In short: as §1

[3] = target: Fuc(a1-2)Gal(b1-3)GlcNAc(b1-3)Gal(b1-4)Glc
In short: as §1

[4] = target: Fuc(a1-2)Gal(b1-3)GlcNAc(b1-3)[Neu5Ac(a2-6)Gal(b1-4)GlcNAc(b1-6)]Gal(b1-4)Glc
In short: as §1

[5] = target: Fuc(a1-2)Gal(b1-4)GlcNAc(b1-3)Gal(b1-4)GlcNAc(b1-3)Gal(b1-4)GlcNAc
In short: as §1

[6] = target: Fuc(a1-2)[GalNAc(b1-3)]Gal
In short: as §1

[7] = target: Fuc(a1-3)GlcNAc
In short: as §1

[8] = target: Fuc(a1-3)[GalNAc(b1-4)]GlcNAc6S
In short: as §1

[9] = target: Gal(a1-3)Gal
In short: as §1

[10] = target: Gal(a1-3)Gal(b1-4)GlcNAc
In short: as §1

[11] = target: Gal(a1-3)Gal(b1-4)GlcNAc(b1-6)GalNAc
In short: as §1

[12] = target: Gal(a1-4)Gal(b1-4)GlcNAc(b1-2)Man(a1-3)[Gal(a1-4)Gal(b1-4)GlcNAc(b1-2)Man(a1-6)]Man(b1-4)GlcNAc(b1-4)GlcNAc
In short: as §1

[13] = target: Gal(b1-3)Gal(b1-4)GlcNAc
In short: as §1

[14] = target: Gal(b1-3)GalNAc
In short: as §1

[15] = target: Gal(b1-3)GalNAc(a1-3)[Fuc(a1-2)]Gal(b1-4)Glc
In short: as §1

[16] = target: Gal(b1-3)GalNAc(a1-3)[Fuc(a1-2)]Gal(b1-4)GlcNAc
In short: as §1

[17] = target: Gal(b1-3)GalNAc(b1-4)Gal(b1-4)Glc
In short: as §1

[18] = target: Gal(b1-3)GlcNAc(a1-3)Gal(b1-4)GlcNAc
In short: as §1

[19] = target: Gal(b1-3)GlcNAc(b1-3)Gal(b1-4)GlcNAc(b1-3)Gal(b1-4)GlcNAc(b1-2)[Gal(b1-3)GlcNAc(b1-3)Gal(b1-4)GlcNAc(b1-3)Gal(b1-4)GlcNAc(b1-6)]Man(a1-6)[Gal(b1-3)GlcNAc(b1-3)Gal(b1-4)GlcNAc(b1-3)Gal(b1-4)GlcNAc(b1-2)Man(a1-3)]Man(b1-4)GlcNAc(b1-4)[Fuc(a1-6)]GlcNAc
In short: as §1

[20] = target: Gal(b1-3)GlcNAc(b1-6)GalNAc
In short: as §1

[21] = target: Gal(b1-4)GlcNAc(b1-2)Man(a1-3)[Gal(b1-4)GlcNAc(b1-2)Man(a1-6)][Gal(b1-4)GlcNAc(b1-4)]Man(b1-4)GlcNAc(b1-4)[Fuc(a1-6)]GlcNAc
In short: as §1

[22] = target: Gal(b1-4)GlcNAc(b1-2)Man(a1-6)[GlcNAc(b1-2)Man(a1-3)]Man(b1-4)GlcNAc(b1-4)GlcNAc
In short: as §1

[23] = target: Gal(b1-4)GlcNAc(b1-2)[Gal(b1-4)GlcNAc(b1-6)]Man(a1-6)[GlcNAc(b1-4)][Gal(b1-4)GlcNAc(b1-2)Man(a1-3)]Man(b1-4)GlcNAc(b1-4)GlcNAc
In short: as §1

[24] = target: Gal(b1-4)GlcNAc(b1-2)[Gal(b1-4)GlcNAc(b1-6)]Man(a1-6)[GlcNAc(b1-4)][Gal(b1-4)GlcNAc(b1-2)[Gal(b1-4)GlcNAc(b1-4)]Man(a1-3)]Man(b1-4)GlcNAc(b1-4)[Fuc(a1-6)]GlcNAc
In short: as §1

[25] = target: Gal(b1-4)GlcNAc(b1-3)Gal(b1-4)GlcNAc(b1-3)Gal(b1-4)GlcNAc(b1-2)Man(a1-3)[Gal(b1-4)GlcNAc(b1-3)Gal(b1-4)GlcNAc(b1-3)Gal(b1-4)GlcNAc(b1-2)Man(a1-6)]Man(b1-4)GlcNAc(b1-4)[Fuc(a1-6)]GlcNAc
In short: as §1

[26] = target: Gal(b1-4)GlcNAc(b1-3)Gal(b1-4)GlcNAc(b1-3)Gal(b1-4)GlcNAc(b1-3)Gal(b1-4)GlcNAc(b1-3)Gal(b1-4)GlcNAc(b1-2)Man(a1-3)[Gal(b1-4)GlcNAc(b1-3)Gal(b1-4)GlcNAc(b1-3)Gal(b1-4)GlcNAc(b1-3)Gal(b1-4)GlcNAc(b1-3)Gal(b1-4)GlcNAc(b1-2)Man(a1-6)]Man(b1-4)GlcNAc(b1-4)[Fuc(a1-6)]GlcNAc
In short: as §1

[27] = target: Gal(b1-4)GlcNAc(b1-3)Gal(b1-4)GlcNAc(b1-3)Gal(b1-4)GlcNAc(b1-3)Gal(b1-4)GlcNAc(b1-3)Gal(b1-4)GlcNAc(b1-3)Gal(b1-4)GlcNAc(b1-2)Man(a1-3)[Gal(b1-4)GlcNAc(b1-3)Gal(b1-4)GlcNAc(b1-3)Gal(b1-4)GlcNAc(b1-3)Gal(b1-4)GlcNAc(b1-3)Gal(b1-4)GlcNAc(b1-3)Gal(b1-4)GlcNAc(b1-2)Man(a1-6)]Man(b1-4)GlcNAc(b1-4)GlcNAc
In short: as §1

[28] = target: Gal(b1-4)GlcNAc(b1-3)Gal(b1-4)GlcNAc(b1-3)GalNAc
In short: as §1

[29] = target: Gal(b1-4)GlcNAc(b1-3)Gal(b1-4)GlcNAc(b1-3)[Gal(b1-4)GlcNAc(b1-3)Gal(b1-4)GlcNAc(b1-6)]GalNAc
In short: as §1

[30] = target: Gal(b1-4)GlcNAc(b1-3)GalNAc
In short: as §1

[31] = target: Gal(b1-6)Gal
In short: as §1

[32] = target: Gal3S(b1-3)GlcNAc
In short: as §1

B1: AAL (Agrocybe aegerita), Q6WY08 (protein)
chain: MQGVNIYNISAGTSVDLAAPVTTGDIVTFFSSALNLNAGAGNPNNTTLNLFAENGAYLLHIAHRLQENVIIFNSRQPDGPWLVEQRVSDVANQFAGIDGKAMVTVFDHGDKYQVVINEKTVIQYTKQISGLTLSLSYNATEETSIFSTVVEAVTYTGLALEHHHHHH
glycan array binding signal (z-score) [1]: -0.198 | glycan array binding signal (z-score) [2]: -0.075 | glycan array binding signal (z-score) [3]: -0.394 | glycan array binding signal (z-score) [4]: 0.013 | glycan array binding signal (z-score) [5]: -0.151 | glycan array binding signal (z-score) [6]: -0.544 | glycan array binding signal (z-score) [7]: -0.394 | glycan array binding signal (z-score) [8]: -0.005 | glycan array binding signal (z-score) [9]: -0.04 | glycan array binding signal (z-score) [10]: -0.342 | glycan array binding signal (z-score) [11]: -0.072 | glycan array binding signal (z-score) [12]: 0.969 | glycan array binding signal (z-score) [13]: -0.287 | glycan array binding signal (z-score) [14]: -0.177 | glycan array binding signal (z-score) [15]: -0.298 | glycan array binding signal (z-score) [16]: -0.341 | glycan array binding signal (z-score) [17]: -0.435 | glycan array binding signal (z-score) [18]: 0.927 | glycan array binding signal (z-score) [19]: 0.029 | glycan array binding signal (z-score) [20]: 0.316 | glycan array binding signal (z-score) [21]: -0.332 | glycan array binding signal (z-score) [22]: -0.263 | glycan array binding signal (z-score) [23]: 4.37 | glycan array binding signal (z-score) [24]: -0.265 | glycan array binding signal (z-score) [25]: 1.22 | glycan array binding signal (z-score) [26]: -0.033 | glycan array binding signal (z-score) [27]: 0.376 | glycan array binding signal (z-score) [28]: -0.163 | glycan array binding signal (z-score) [29]: 0.226 | glycan array binding signal (z-score) [30]: -0.105 | glycan array binding signal (z-score) [31]: -0.264 | glycan array binding signal (z-score) [32]: -0.185
